Values joined by “and” are separate entries in the source; they are usually repeats but may differ in a detail not shown here. Equal entries are not always repeated. Results filed as inconclusive are left out. Some compounds were tested as several samples or in several runs, with calls that do not always agree. Active and inactive are the calls of the source. Unless noted, the call rests on the fitted dose curve; in most records, active means well fitted curve in the direction sought with a large enough effect in the repeat runs; inconclusive means weak or mixed curves; inactive means no such curve, though single readings can be large; an effect the other way counts as inactive or inconclusive.
Tests used:
[1] = qHTS assay to identify small molecule agonists of the hypoxia (HIF-1) signaling pathway - cell viability counter screen (AID 1224844; calls by dose curve; further: nearly all actives have a fitted effect of over 50% in size)
In short: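 ME-180 HRE-bla cells, 2,000/well, 0.5% dialyzed FBS; 5 hr settle, 17 hr compound at 37C/5% CO2; CCF4-AM reporter read first, then CellTiter-Glo luminescence after 30 min RT.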

[2] = qHTS assay to identify small molecule agonists of H2AX - cell viability counter screen (AID 1224847; calls by dose curve; further: top concentration of the series differs between compounds; nearly all actives have a fitted effect of over 30% in size)
In short: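 CHO-K1 wt, 1000 cells/well, o/n 37C; cpds 15 conc, 3 h 37C, 0.76% DMSO; CellTiter-Glo, 30 min RT, luminescence.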

[3] = A CellTox Green Cytotoxicity Assay to monitor cytotoxicity in HEK293 cells - 0 hour (AID 1224869); further: nearly all actives have a fitted effect of over 50% in size
In short: (§1)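 Nonlytic real-time cytotoxicity: HEK293 + CellTox Green reagent plated, 5 h preincubation, pintool compound addition (23 nL in DMSO), 37 C for 40 h, fluorescence measured at successive time points.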

[4] = qHTS RealTime-Glo MT Cell Viability Assay in HepG2 cells - 40 hour (AID 1224870); further: nearly all actives have a fitted effect of over 50% in size
In short: (§2)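 HepG2 cells (600/well) mixed with RealTime-Glo MT reagent, settled 5 h at 37 C/5% CO2 before compound addition. Nonlytic NanoLuc luminescence from viable-cell prosubstrate reduction read repeatedly during 40 h treatment at 37 C.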

[5] = A CellTox Green Cytotoxicity Assay to monitor cytotoxicity in HEK293 cells - 40 hour (AID 1224871); further: nearly all actives have a fitted effect of over 45% in size; further: potency means the concentration at half of the fitted maximal effect
In short: as §1

[6] = qHTS RealTime-Glo MT Cell Viability Assay in HEK293 cells - 16 hour (AID 1224872); further: top concentration of the series differs between compounds; nearly all actives have a fitted effect of over 50% in size
In short: (§3)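 Assay medium contained NanoLuc luciferase plus cell-permeant prosubstrate, added with HEK293 cells at 600 cells/well. After 5 h at 37 C/5% CO2 compounds were added; plates stayed at 37 C for 40 h with serial luminescence reads.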

[7] = qHTS RealTime-Glo MT Cell Viability Assay in HepG2 cells - 8 hour (AID 1224873); further: nearly all actives have a fitted effect of over 55% in size
In short: as §2

[8] = qHTS RealTime-Glo MT Cell Viability Assay in HEK293 cells - 40 hour (AID 1224874); conditions: RealTime-Glo luminescence; max response: stronger effect = lower value; further: nearly all actives have a fitted effect of over 50% in size; further: potency means the concentration at half of the fitted maximal effect
In short: (§4)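 Cells were seeded together with NanoLuc luciferase and a prosubstrate that viable cells reduce to a luciferase substrate. After a 5 h incubation at 37 C/5% CO2, compounds were added and luminescence was measured repeatedly during 40 h of treatment.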

[9] = A CellTox Green Cytotoxicity Assay to monitor cytotoxicity in HEK293 cells - 24 hour (AID 1224875); further: nearly all actives have a fitted effect of over 45% in size
In short: as §1

[10] = A CellTox Green Cytotoxicity Assay to monitor cytotoxicity in HepG2 cells - 16 hour (AID 1224876); further: nearly all actives have a fitted effect of over 45% in size
In short: (§5)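 Read-out is fluorescence of a cyanine dye excluded from live cells that stains DNA of dead HepG2 cells, with signal proportional to cytotoxicity. Plates were read at 0, 8, 16, 24, 32 and 40 h after compound addition.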

[11] = qHTS RealTime-Glo MT Cell Viability Assay in HepG2 cells - 32 hour (AID 1224877); further: nearly all actives have a fitted effect of over 55% in size
In short: (§6)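 qHTS, HepG2, 600 cells/well, RealTime-Glo (NanoLuc + prosubstrate) added with cells; 5 h preincubation; DMSO compound addition; 37 C; luminescence at 0/8/16/24/32/40 h.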

[12] = A CellTox Green Cytotoxicity Assay to monitor cytotoxicity in HepG2 cells - 24 hour (AID 1224878); further: nearly all actives have a fitted effect of over 45% in size
In short: as §5

[13] = A CellTox Green Cytotoxicity Assay to monitor cytotoxicity in HepG2 cells - 40 hour (AID 1224879); further: nearly all actives have a fitted effect of over 40% in size; further: potency means the concentration at half of the fitted maximal effect
In short: as §5

[14] = qHTS RealTime-Glo MT Cell Viability Assay in HEK293 cells - 0 hour (AID 1224880)
In short: as §4

[15] = qHTS assay to identify small molecule agonists of H2AX (AID 1224845; active means well fitted activation curve with a large enough effect in the signal ratio in the repeat runs, not every such curve was filed as active; the % refers to the signal ratio)
In short: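 Wild-type CHO-K1 cells, plated overnight, exposed 3hr at 37C to 15 concentrations (0.76% DMSO final). Lysed, then HTRF anti-pH2AX (S139) cryptate and anti-H2AX-d2 antibodies, 24 hr room temperature; 665/620 nm emission read.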

[16] = qHTS assay to identify small molecule antagonists of the estrogen related receptor (ERR) signaling pathway from Tox21 library (AID 1224848); further: nearly all actives have a fitted effect of over 50% in size
In short: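 ERR reporter cell line (from NTP) seeded 2,000 cells/well, rested 6 h at 37 C/5% CO2, then pin-dosed with compounds in DMSO. After 18 h at 37 C, ONE-Glo added; luminescence read after 30 min at room temperature.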

[17] = qHTS assay to identify small molecule agonists of the estrogen related receptor (ERR) signaling pathway from Tox21 library (AID 1224849; calls by dose curve; further: nearly all actives have a fitted effect of over 15% in size); conditions: ERR reporter cell line, ONE-Glo luciferase, 18 h
In short: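 ERR cells, 6 h pre-incubation 37 C/5% CO2; cpd in DMSO pinned; 18 h 37 C; ONE-Glo added, 30 min RT; luminescence read. Agonist mode, qHTS.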

[18] = qHTS RealTime-Glo MT Cell Viability Assay in HepG2 cells - 24 hour (AID 1224867); further: nearly all actives have a fitted effect of over 50% in size
In short: as §6

[19] = qHTS assay to identify small molecule agonists of the hypoxia (HIF-1) signaling pathway (AID 1224846; active means well fitted activation curve with a large enough effect in the signal ratio in the repeat runs, not every such curve was filed as active; the % refers to the signal ratio)
In short: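 Cell line: CellSensor HRE-bla ME-180; 2,000 cells/well; 0.5% dialyzed FBS; 5 h preincubation; DMSO compound pin transfer; 17 h, 37C, 5% CO2; CCF4-AM added; bla FRET signal scored for activation.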

[20] = qHTS RealTime-Glo MT Cell Viability Assay in HEK293 cells - 32 hour (AID 1224868)
In short: as §3
On the % scale 0 is the no-effect control and ±100 the full control effect.

CN1[C@@H]2CC(OC(=O)[C@H](CO)c3ccccc3)C[C@H]1[C@@H]1O[C@@H]12 (stereo partly drawn)
inactive: Potency [1] | Potency [2] | Potency [3] | Potency [4] | Potency [5] | Potency [6] | Potency [7] | max response [8] 0.652% [middle of 4 runs] | Potency [9] | Potency [10] | Potency [11] | Potency [12] | Potency [13] | Potency [14]

CC(C)c1c(C(=O)Nc2ccccc2)c(-c2ccccc2)c(-c2ccc(F)cc2)n1CC[C@@H](O)C[C@@H](O)CC(=O)O
active: Potency [13] 4.21 µM and 5.13 µM and 7.56 µM
inactive: Potency [1] | Potency [2] | Potency [3] | Potency [4] | Potency [5] | Potency [7] | max response [8] -21% | Potency [9] | Potency [11] | Potency [14]

CCN(CC)C(=O)c1cccc(C)c1
inactive: Potency [15] | Potency [2] | Potency [16] | activity change, positive = activation ([17]; at 42.5 µM (top of the series)) 5.47% | activity change, positive = activation ([17]; at 92.4 µM (top of the series)) 0.249% and -23.9% | Potency [18] | Potency [3] | Potency [4] | Potency [5] | Potency [6] | Potency [7] | max response [8] -1.16% and -0.892% and 2.65% | Potency [10] | Potency [11] | Potency [12] | Potency [13] | Potency [14]

CCCCCCCC(=O)OCC(COC(=O)CCCCCCC)OC(=O)CCCCCCC
inactive: Potency [15] | outcome [19] | Potency [2] | Potency [20] | Potency [3] | Potency [4] | Potency [5] | Potency [7] | max response [8] 4.45% and -0.248% and 1.22% | Potency [10] | Potency [11] | Potency [12] | Potency [13] | Potency [14]

CCCCC1(COC(=O)CCC(=O)O)C(=O)N(c2ccccc2)N(c2ccccc2)C1=O
inactive: Potency [15] | Potency [2] | Potency [16] | activity change, positive = activation ([17]; at 42.5 µM (top of the series)) -6.77% | activity change, positive = activation ([17]; at 92.4 µM (top of the series)) 3.58% and -11.1% | Potency [18] | Potency [3] | Potency [4] | Potency [5] | Potency [6] | Potency [7] | max response [8] 0.752% and 12.4% and 1.85% | Potency [9] | Potency [10] | Potency [11] | Potency [12] | Potency [13] | Potency [14]

CNNCc1ccc(C(=O)NC(C)C)cc1
inactive: Potency [15] | Potency [2] | Potency [18] | Potency [20] | Potency [3] | Potency [5] | Potency [6] | Potency [7] | max response [8] 2.93% and 2.31% and 7.98% | Potency [10] | Potency [11] | Potency [12] | Potency [14]
active: Potency [13] 24.5 µM and 15.5 µM and 23.9 µM

CCCCOC(=O)c1ccc(O)cc1
inactive: Potency [15] | Potency [2] | Potency [18] | Potency [3] | Potency [4] | Potency [7] | Potency [9] | Potency [10] | Potency [11] | Potency [13] | Potency [14]
49.6 µM (active) and inactive: Potency [5]
active: Potency [8] 24.8 µM and 21.9 µM

COc1cccc(O)c1O
inactive: Potency [2] | Potency [3] | Potency [5] | Potency [6] | Potency [7] | Potency [11] | Potency [13] | Potency [14]

Oc1ccccc1
inactive: Potency [15] | Potency [2] | Potency [3] | Potency [5] | Potency [7] | max response [8] 1.54% [middle of 5 runs] | Potency [9] | Potency [10] | Potency [11] | Potency [13] | Potency [14]

CN(N=O)C(=O)N[C@@H]1[C@@H](O)[C@H](O)[C@@H](CO)O[C@@H]1O
inactive: Potency [15] | Potency [2] | Potency [18] | Potency [20] | Potency [3] | Potency [4] | Potency [5] | Potency [7] | max response [8] 1.13% and 4.9% and 1.17% | Potency [11] | Potency [12] | Potency [13] | Potency [14]
